Laboratory results from PubChem BioAssay (NCATS).
Records with an inconclusive call do not appear. Entries that show only a call come without a potency. A number with no mark means an inactive call. The source made the active and inactive calls. The call rests on the fitted dose curve; in most records, active means well fitted curve in the direction sought with a large enough effect; inconclusive means small, poorly fitted or top-dose-only effect, or another doubt; inactive means no such curve, though single readings can be large; an effect the other way counts as inactive or inconclusive.

Key:
[1] = molecular target: Aldehyde dehydrogenase, mitochondrial (Homo sapiens) (UniProt P05091); assay: qHTS for Inhibitors of the Aldehyde Dehydrogenase Family (ALDH2) Primary screen (AID 2061308); further: nearly all actives have a fitted effect of over 55% in size
[2] = molecular target: Retinaldehyde dehydrogenase 3 (Homo sapiens) (UniProt P47895); assay: qHTS for Inhibitors of the Aldehyde Dehydrogenase Family (ALDH1A3) Primary screen (AID 2061315)

| SMILES | Potency [1] | Potency [2] | activity change, negative = inhibition [1] | activity change, negative = inhibition [2] |
| --- | --- | --- | --- | --- |
| CCC1C(=O)N(C)c2cnc(Nc3ccc(C(=O)NC4CCN(C)CC4)cc3OC)nc2N1C1CCCC1 (stereo unspecified) | inactive | inactive | – | – |
| N[C@H](C(=O)Nc1ccc(Cl)cc1C(=O)c1ccc[nH]1)c1ccccc1 | inactive | inactive | – | – |
| Cc1ccc(S(=O)(=O)Nc2cc(Cl)cc(C(=O)Nc3nc(-c4ccccc4)cs3)c2)cc1 | inactive | inactive | – | – |
| Cc1cc(NC(=O)Nc2nnc(C3CCCCC3)s2)ccc1F | inactive | inactive | – | – |
| COc1cccc(CNc2ccc(S(=O)(=O)Nc3nc4c(C)cccc4s3)cc2)c1O | inactive | inactive | – | – |
| Cn1c(=O)c2c(nc(CN3CCN(C(=O)C4CC4)CC3)n2Cc2ccccc2Cl)n(C)c1=O | inactive | inactive | – | – |
| COc1cccc(C)c1NC(=O)C(OC(=O)CNC(=O)c1ccccc1)c1ccccc1 (stereo unspecified) | inactive | inactive | – | – |
| COc1ccc2c(c1)CN(C(=O)CCN1CCC(Cc3ccccc3)CC1)CCS2 | inactive | inactive | – | – |
| CN1CCC(c2cn(C)c3ccc(OS(=O)(=O)c4c(F)cccc4F)cc23)CC1 | inactive | inactive | – | – |
| O=C1Nc2cccc(Cl)c2/C1=C\c1cc(Cl)c(O)c(Cl)c1 | inactive | inactive | – | – |
| COc1ccc(Nc2nc(-c3ccncc3)nc3ccccc23)cc1F | inactive | inactive | – | – |
| O=C(OCC#CCSc1nnc(-c2ccc3ccccc3c2)o1)c1ccccc1 | inactive | inactive | – | – |
| Cc1cc(-c2nnc3n2CCCCC3)c(C)n1-c1ccccc1 | inactive | inactive | – | – |
| O=[S+]([O-])(c1c(F)cccc1F)N1CCN([S+](=O)([O-])c2c(F)c(F)c(F)c(F)c2F)CC1 | inactive | inactive | – | – |
| C[S+](=O)([O-])c1ccc(-c2ccc(=O)n(CC(=O)NCCc3ccccc3)n2)cc1 | inactive | inactive | – | – |
| CCS(=O)(=O)N1CCC(C(=O)Nc2ccc(S(=O)(=O)Nc3nccs3)cc2)CC1 | inactive | inactive | – | – |
| O=C(Nc1ccc(Br)c(Br)c1)Nc1cccc(-c2ccncc2)n1 | inactive | inactive | – | – |
| COc1ccccc1C1c2c(ncn(-c3ccccc3)c2=N)Oc2ccc3ccccc3c21 (stereo unspecified) | inactive | inactive | – | – |
| C=C(C)C(=O)O[C@H]1/C(C=O)=C\CC/C(CO)=C/[C@H]2OC(=O)C(=C)[C@@H]2[C@@H]1OC | inactive | inactive | – | – |

| SMILES | Potency [1] | Potency [2] | activity change, negative = inhibition [1] | activity change, negative = inhibition [2] |
| --- | --- | --- | --- | --- |
| Cc1ccc(S(=O)(=O)Nc2ccccc2C(=O)Nc2ccc(-c3ccccc3)cc2)cc1 | inactive | inactive | – | – |
| C[C@@H]1O[C@@H](O[C@H]2[C@H](OC(=O)[C@]34CCC(C)(C)C[C@H]3C3=CCC5[C@@]6(C)C[C@H](O)[C@H](O[C@@H]7O[C@H](CO)[C@@H](O[C@@H]8O[C@H](CO)[C@@H](O)[C@H](O)[C@H]8O)[C@H](O)[C@H]7O)[C@@](C)(CO)C6[C@H](O)C[C@@]5(C)[C@]3(C)C[C@H]4O)OC[C@H](O)[C@@H]2O)[C@H](O)[C@H](O)[C@H]1O[C@@H]1OC[C@@H](O)[C@H](O[C@@H]2OC[C@](O)(CO)[C@H]2O)[C@H]1O (stereo partly specified) | – | – | -1.66% [at 11.2 µM] | -12.4% [at 11.2 µM] |
| COC(=O)c1ccc(O)c2ncc(N(C)C)cc12 | inactive | inactive | – | – |
| Cc1cccc(CNc2ncnc3ccc(-c4cccc(C)c4)cc23)c1 | inactive | inactive | – | – |
| COC(=O)c1ccccc1S(=O)(=O)Nc1cc(=O)c2ccccc2[nH]1 | inactive | inactive | – | – |
| C#CCOc1ccc(C(C)=O)cc1-c1nnc2n1N=C(c1ccc(OC)c(OC)c1)CS2 | inactive | inactive | – | – |
| O=c1c2ccccc2nc2sc(Nc3ccc4c(c3)CCC4)nn12 | inactive | inactive | – | – |
| O=C1c2ccc(Nc3ccc(F)cc3F)cc2CCc2ccc(OCC(O)CO)cc21 (stereo unspecified) | inactive | inactive | – | – |
| CC(Cc1ccccc1)C(=O)Nc1ccc(Cl)cc1C(=O)O (stereo unspecified) | inactive | inactive | – | – |
| COCCCc1cc(F)c(S(=O)(=O)N2CCN(S(=O)(=O)c3ccc4c(c3)OCCO4)CC2)cc1F | inactive | inactive | – | – |
| O=C(/C=C/n1cnc(-c2cc(C(F)(F)F)cc(C(F)(F)F)c2)n1)NNc1cnccn1 | inactive | inactive | – | – |
| O=C(O)c1ccc(S(=O)(=O)N[C@H](Cc2ccc([N+](=O)[O-])cc2)C(=O)O)cc1 | inactive | inactive | – | – |
| Cc1ccc(NS(=O)(=O)c2cccc(F)c2)cc1C | inactive | inactive | – | – |
| COc1cc(OC)cc(N2CCN(C(=S)Nc3cc(C)cc(C)n3)CC2)c1 | inactive | inactive | – | – |
| CN(Cc1cccs1)c1nc(-c2ccccc2C(F)(F)F)nc2ccccc12 | inactive | inactive | – | – |
| Cc1cc(N[S+](=O)([O-])c2ccc(NC(=O)Cc3nc4ccc(Cl)cc4[nH]3)cc2)no1 | inactive | inactive | – | – |
| O=C(C[C@H]1CC[C@@H](C(=O)Nc2ccc(S(=O)(=O)Nc3nccs3)cc2)C1)c1ccccc1 | inactive | inactive | – | – |
| O=C1CCCC2=C1C(c1cccc(Cl)c1)N=C(Nc1nc3ccccc3o1)N2 (stereo unspecified) | inactive | inactive | – | – |
| CC(C)C[C@H](C(=O)O)c1cc(-c2ccc(C(F)(F)F)cc2)cc(-c2ccc(C(F)(F)F)cc2)c1 | inactive | inactive | – | – |
